In PubChem BioAssay AID1053144 (Broad Institute, 2014):
Screen size: about 3,400 compounds; about 160 (4.7%) were called active.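 Rule for the calls: active = fitted curve reaches 30% activation at a concentration no higher than the top valid tested dose, luminescence rising; inconclusive = no clear call, values can overlap the other calls; inactive = signal moving opposite to the expected increase, plus the rest.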 The list is a sample of the results. Measured potencies and affinities stand elsewhere.

assay: Wnt/beta-catenin signaling activators, dose response, cell-based, iPS-derived NPC, luciferase, Wnt3a, cherry-pick (AID 1053144); conditions: NPC TCF/LEF luciferase reporter, Wnt3a EC25, 24 h; series mostly up to 26 µM; activation: at the top concentration;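 note: Wnt3a stimulus is conditioned medium from Wnt3a-transfected mouse L cells at 5% in well; 0% = neutral control wells and 100% = CHIR-99021 positive control wells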

activation, inactive:
COc1ccccc1C1CC(c2cccs2)=Nc2ccccc2S1 (centres undefined) -0.562%
COc1ccc2oc(C(=O)Nc3ccc(C)cn3)c(C)c2c1 4.94%
COc1cc(/C=N/Nc2ccccn2)ccc1O 15.7%
COc1ccc(/C=N/Nc2nc3ccccc3o2)cc1O -6.25%
Nc1[nH]n(-c2ccccc2)c(=O)c1N=Nc1ccccc1[N+](=O)[O-] 14.7%
COCCNC(=O)c1ccc2c(Cl)c3c(nc2c1)CCC3 11.6%
CCOC(=O)c1c(C)[nH]c(C(=O)OCc2ccccc2)c1C 11.5%
CCOC(=O)c1c(C)[nH]c(C(=O)OCC(=O)c2ccccc2)c1C 14.7%
COc1ccc(N2CCN(c3ccc(NC(=O)/C=C\C(=O)O)cc3)CC2)cc1 0.048%
CCOC(=O)N1CCC(N2CCCC(C(=O)c3cc(F)ccc3OC)C2)CC1 (centres undefined) -0.943%
Cc1ccc(-c2nn(-c3ccccc3)cc2C=O)o1 9.4%
O=C(NCc1cccnc1)C(=O)Nc1nc2ccccc2s1 7.41%
OCC1(CCOc2ccccc2)CCN(Cc2ccccc2C(F)(F)F)CC1 -1.43%
Nc1ccc2nc(NC(=O)C3CCCCC3)sc2c1 13.5%
Cc1cc(/C=N/NC(=O)c2ccccc2F)c(C)n1-c1ccccc1 5.67%
COc1ccc(CN2C(=O)c3cccc4cccc(c34)C2=O)cc1 -0.645%
COc1ccc(N2C(=O)c3ccccc3C2O)cc1 (centres undefined) 7.59%
O=C(c1cc2cc(F)ccc2[nH]1)N1CCc2ccccc21 10.3%
Cc1ccc(-c2nc3ccsc3c(=O)o2)cc1 8%
Cc1ccnc2ccc(-c3nc4ccccc4o3)cc12 12.7%
COc1ccc(C2CC(=O)N(C)c3ccccc3S2)cc1OC (centres undefined) 17.8%
Clc1cccc(-c2ccc3ncnc(NCc4cccs4)c3c2)c1 8.6%
O=c1cc(-c2ccccc2)oc2ccc(Cl)cc12 8.75%
O=c1cc(-c2ccc3c(c2)OCCO3)oc2ccc(Cl)cc12 5.72%
C/C(=N/NC(=O)c1ccco1)c1ccc(NC(=O)c2ccc(F)cc2)cc1 3.65%
Cc1cccc(-c2nnc(-c3cccc4ccccc34)o2)c1 6.2%
Cc1ccccc1-c1nnc(-c2cccc3ccccc23)o1 7.55%
Nc1ccc(-c2nnc(-c3ccc(N)cc3)o2)cc1 9.86%
Cc1ccc(NC(=O)N2CCC(c3ccccc3)C2)cc1C (centres undefined) 18%
O=C(Cc1nc2ccccc2[nH]c1=O)c1ccccc1 7.66%
CCc1cc(C(=O)Cc2nc3ccccc3[nH]2)c(O)cc1O 5.81%
CCc1ccc(C(=O)COC(=O)c2ccccc2OC)cc1 15.9%
COc1ccc(-c2nnc(SCC(C)C)o2)cc1 5.72%
COc1ccc(-c2nnc(SCC(=O)Nc3cccc(Cl)c3)o2)cc1 5.55%
Cc1onc(C(=O)Nc2sc3c(c2C#N)CCCC3)c1[N+](=O)[O-] 3.37%
Cc1cc(NC(=O)c2cccc(F)c2)ncc1NC(=O)c1ccco1 5.89%
O=C(/C=C/C=C/c1ccccc1)c1ccco1 19.1%
Cc1ccc(N/C=C/C(=O)c2ccco2)c(O)c1 12.8%
Cc1ccnc(NC(=O)c2cc3cc(F)ccc3s2)c1 5.25%
CC(C)NC(=O)c1cc(-c2cccs2)on1 21.6%
Cc1ccc(NC(=O)c2cc(-c3cccs3)on2)cc1C 9.24%
CCc1cc(CNC(=O)CCc2nnc(CCCc3ccccc3)o2)on1 12%
O=C(NC(=O)c1ccc(F)cc1F)Nc1ccc(Cl)cc1 17.1%
Nc1ccc(O)c2c(=O)cc(-c3ccccc3Cl)oc12 7.45%
CCCOc1ccc(-c2csc3nc[nH]c(=O)c23)cc1 4.45%
COc1ccc2cc(CCNC(=O)c3cccs3)c(=O)[nH]c2c1 9.16%
COc1ccc2[nH]c(-c3ccccc3)cc2c1 6.06%
Cc1ccc(CONC(=O)c2ccc(C)cc2)cc1 8.43%
COc1ccc(N=Nc2ccc(N)nc2N)cc1 12.9%
Nc1ccc(N=Nc2ccccc2)c(N)n1 12.5%
CCOC(=O)C1(Cc2ccccc2)CCCN(C(=O)COc2ccccc2OC)C1 (centres undefined) 9.49%
Cn1c(SCc2ccccc2F)nnc1-c1ccccn1 13.6%
Cn1c(SCC(=O)c2ccccc2)nnc1-c1ccccn1 11.4%
Cc1ccc(NC(=O)C(=O)NCCCN2CCCC2=O)cc1 6.01%
COc1ccc2oc(=O)c(-c3nc4ccccc4o3)cc2c1 16.9%
COc1cccc2cc(-c3nc4ccccc4o3)c(=O)oc12 6.12%
N/C(=N\OC(=O)c1cccs1)c1ccc(Cl)cc1 10.6%
O=C(Nc1ccccc1)Nc1nnc(-c2ccccc2)s1 8.64%
COc1ccc(C(C(=O)NC2CCCC2)n2c(C3CCN(C(C)=O)CC3)nc3ccccc32)cc1 (centres undefined) 16.6%
c1ccc2c(c1)Cc1cc3ccccc3nc1-2 15.7%
O=C(O)c1ccc2c(c1)C(=O)N(c1ccc(C(=O)OCC(=O)c3ccccc3)cc1)C2=O 7.5%
O=C(/C=C/c1ccc(N2CCOCC2)cc1)c1ccccc1 5.79%
CCC(C)C(=O)Nc1nc2ccc(OC)cc2s1 (centres undefined) 11.1%
CC(=O)Nc1nonc1NC(=O)c1ccc(C(C)(C)C)cc1 6.59%
CCCCn1c(CN2CCN(C(=O)OCC)CC2)nc2c1c(=O)n(C)c(=O)n2C 1.14%
Cc1ccc(-c2noc(-c3ccccc3F)n2)cc1 7.61%
Fc1ccccc1-c1nc(-c2ccccc2)no1 4.1%
Cc1ccc(OCc2cc(C(=O)NCC(C)(C)N3CCOCC3)no2)cc1C 13.3%
NC(=O)CSc1nnc(NC(=O)c2ccc3ccccc3c2)s1 8.39%
CC1CCN(C(=O)CSc2nc3ccccc3s2)CC1 7.04%
NC(=O)c1c(NC(=O)c2ccccc2)sc2c1CCC2 9.7%
CC1CCC2(CC1)NC(=O)N(CC(=O)Nc1sc3c(c1C(N)=O)CCC3)C2=O (centres undefined) 5.23%
CN1CCN(c2ccc(NC(=O)c3ccc(-c4ccccc4F)o3)cc2)CC1 13.4%
CCn1c(SCC(=O)c2ccccc2)nnc1-c1cnccn1 9.13%
Cn1c(SCC(=O)c2ccccc2)nnc1-c1ccc(O)cc1 13%
O=C(Nc1nnc(C2CCCCC2)s1)c1cccs1 4.29%
Cc1ccnc(N/C=C/C(=O)c2ccc(Br)cc2)c1 3.27%
Cc1nc2ccc(-c3nc4cc(N)ccc4o3)cc2[nH]1 3.55%
Nc1ccc(-c2nc3ccc([N+](=O)[O-])cc3[nH]2)cc1 18.3%
CCCOc1ccc(C(=O)Nc2ccc3c(c2)OCO3)cc1 13.3%
CC1CCC(NC(=O)c2cccn2C)CC1 (centres undefined) 2.89%
C=C(C)CNC(=O)CCc1nnc(Cc2cccc(C(F)(F)F)c2)o1 17%
O=C(COc1ccc2c(c1)OCO2)Nc1ccccc1F 8.94%
O=C(NCC(c1ccco1)N1CCCC1)c1cc(=O)[nH]c2ccccc12 (centres undefined) 0.695%
O=C(O)c1ccccc1SCc1cn2cc(Cl)ccc2n1 9.86%
CCOC(=O)/C(=C/c1ccc(OC(=O)c2ccncc2)cc1)C(C)=O 2.42%
CN1CCSc2ccc(C(=O)Nc3ccc(Cl)cc3)cc21 12.8%
COc1ccc(NC(=O)c2ccc3c(c2)N(C)CCS3)cc1 8.32%
Cc1ccc2c(c1)c1c(n2C)-c2[nH]ncc2CC1 8.88%
COC(=O)c1nn(-c2ccc(C)cc2)c2nnc(Cc3ccccc3)c(=O)n12 1.09%
COC(=O)c1ccc(NC(=O)c2ccco2)cc1 24.7%
O=C(Nc1ccc(Cl)cc1)c1ccco1 6.38%
COc1ncccc1-c1nnn(-c2ccccc2)n1 8.3%
CC(=O)NC(CC(=O)NNC(=O)COc1c(C)cccc1C)c1ccccc1 (centres undefined) -0.753%
Cc1cc(NC(=O)c2ccccc2)ncc1NC(=O)c1ccco1 6.34%
CSc1nccc(N/N=C/c2ccccc2)n1 9.49%
COc1ccc(C(=O)c2c[nH]c(C(=O)NCCCn3ccnc3)c2)cc1 2.91%
O=C(NCc1cccs1)c1cc(-c2ccc(O)cc2)on1 9.8%
O=c1c2ccccc2oc2ccc(NCCCn3ccnc3)cc12 0.761%
O=C(NC1CCCCC1)c1cc(-c2cccs2)on1 6.56%
O=C(c1cc(-c2ccccc2)on1)N1CCCCCC1 13.4%
O=C(NC1CCCC1)c1cc(-c2ccc(Cl)cc2)on1 13.5%
CC(C)(C)c1cccc(N/C(=C\C(=O)c2ccccc2)c2ccccc2)c1 -2.87%
CC(=O)c1ccc(OCc2ccccc2)c(C)c1O 6.75%
O=C(Nc1nnc(-c2ccco2)s1)C1CC1 4.36%
COc1cccc(N=c2oc3ccccc3cc2-c2nc3ccccc3[nH]2)c1 -4.17%
Cc1cc(C(=O)Nc2ccc(Br)cn2)sc1C 8.02%
O=C(Nc1ccc(Br)cn1)c1ccc(Cl)s1 2.47%
CC(=O)c1cc(F)ccc1OCC(=O)Nc1ccc2c(c1)OCO2 8%
O=S(=O)(c1cccs1)N1CCCc2cccc(O)c21 8.4%
COc1cccc(OCc2cc(C(=O)N3CCN(c4ccccc4OC)CC3)no2)c1 6.95%
O=C(O)COn1c(-c2ccccc2)nc2ccc([N+](=O)[O-])cc21 8.93%
Cc1ccnc(SCc2cc(=O)c(OC(=O)c3ccc(Br)o3)co2)n1 7.99%
COc1ccc(/C=C/C(=O)c2cc3c(cc2N)OCO3)cc1 6.99%
O=C(/C=C/c1ccc2c(c1)OCO2)c1ccc[nH]1 6.1%
O=C(/C=C/c1ccccc1)NC(=O)c1ccccc1O 5.83%
O=C(/C=C/c1cc2ccccc2o1)c1ccccc1O 9.57%
O=C(N/N=C/c1ccc(N2CCOCC2)cc1)c1cccs1 8.99%
CCc1sc(C(=O)N2CCc3ccccc32)cc1C 3.85%
CC(C)[C@H](NC(=O)OCc1ccccc1)C(=O)OCC(=O)c1ccccc1 4.59%
COc1cc(/C=C/C(=O)N2C(=O)c3cccc(N)c3C2=O)cc(OC)c1OC -6.94%
COc1ccc(NC(=O)c2cc3ccccc3cc2O)cc1 12.5%
Cc1ccc(NC(=O)c2ccccc2NC(=O)Cc2ccccc2)cc1 7.38%
Cc1cnc(C(=O)Nc2ccc(C(C)C)cc2)cn1 12.2%
COc1cc2ccccc2cc1C(=O)Nc1ccc(O)cc1 8.68%
Cc1cc(C)n(-c2nnc3c4ccccc4n(C)c3n2)n1 16.2%
O=C(Nc1ccc2c(c1)OCO2)c1ccc(CO)cc1 6.96%
CCOC(=O)CSc1nc2ccccc2c(=O)n1NC(=O)c1ccccc1 15%
c1cncc(CSc2ccc(-c3ccc4c(c3)OCO4)nn2)c1 7.68%
